Several values for one entry are separate records, joined by “and”; a condition that tells them apart may be missing. Equal values may be shown once. Records with an inconclusive call do not appear. A call without a number means that no potency is given here. More than one record can exist for a structure, and the calls need not agree. Activity calls are given as the source filed them. Calls come from the whole dose curve; as a rule, active = well fitted activation curve with a large enough effect in the repeat runs; inconclusive = weak or mixed curves; inactive = flat fitted curve, though single readings scatter.
assay: A CellTox Green Cytotoxicity Assay to monitor cytotoxicity in HepG2 cells - 16 hour (AID 1224876); details: CellTox Green fluorescence; series mostly up to 76.8 µM; note: nearly all actives have a fitted effect of over 45% in size
Description: National Center for Advancing Translational Sciences [NCATS]
NIH Chemical Genomics Center [NCGC]
U.S. Environmental Protection Agency [EPA]
National Institutes of Environmental Health Sciences [NIEHS]
National Toxicology Program [NTP]
Cell-based models are critical for drug discovery. Determining the natural cytotoxic effects resulting from test compounds is an essential research activity. A CellTox Green Cytotoxicity Assay to monitor cytotoxicity in real time of continues cell culture during 40 hours of the compound treatment was used to screen Tox21 10K library compounds in HepG2 cells. CellTox Green Cytotoxicity Assay is a nonlytic, homogeneous, biofluorescent method to measure cytotoxicity in cell culture after experimental manipulation. The assay system uses a proprietary asymmetric cyanine dye that is excluded from viable cells but preferentially stains the dead cell's DNA. […] Viable cells produce no appreciable increases in fluorescence. Therefore, the fluorescence signal produced by the binding interaction with dead cell DNA is proportional to cytotoxicity.
The mixture of HepG2 cell suspension and reagents were dispensed at 600cells/6 ul/well in 1536-well tissue culture treated black solid bottom plates using a Multidrop dispenser. After the assay plates were incubated at a 37 C/5% CO2 incubator for 5 hours, 23 nL of compounds dissolved in DMSO, positive and negative controls was transferred to the assay plate by a pintool work station. The plates were incubated at 37 C for 40 hours. The fluorescence intensity were measured at 0h, 8h, 16h, 24h, 32h and 40h time points using ViewLux plate reader during compound treatment.
Potency is the fitted concentration of half-maximal effect.

Question: With `C=C(C)C1CC=C(C)C(OC(C)=O)C1` (stereo not given) as the molecule, how does the Potency read?
Answer: The Potency was “inactive”.

Question: With `CC(=O)C1=C(C)[C@@H]2C[C@@]3(C1)[C@H](C)CC[C@H]3C2(C)C` as the molecule, how does the Potency read?
Answer: Its Potency is “inactive”.

Question: For `CCN(CC)CCOc1ccc(/C(=C(\Cl)c2ccccc2)c2ccccc2)cc1`, which Potency is on record?
Answer: The Potency was 31.6 µM (active) and 21.3 µM (active).

Question: For `Cc1ccc(S(=O)(=O)Oc2ccc(N=Nc3ccc(-c4ccc(N=Nc5c(O)ccc6cc(S(=O)(=O)O)cc(S(=O)(=O)O)c56)c(C)c4)cc3C)cc2)cc1`, which Potency is on record?
Answer: The Potency was “inactive”.

Question: For `COc1cc(C(=S)N2CCOCC2)ccc1O`, which Potency is on record?
Answer: Its Potency is “inactive”.

Question: For `CCCCCC(=O)O[C@]1(C(C)=O)CC[C@H]2[C@@H]3CCC4=CC(=O)CC[C@]4(C)[C@H]3CC[C@@]21C`, which Potency is on record?
Answer: The Potency was “inactive”.

Question: With `CCCCCCCCCCCCCCCCCl` as the molecule, how does the cytotoxicity increase read?
Answer: The cytotoxicity increase was 3.3% [at 15.8 µM] (inactive).

Question: Which Potency does the source give for `CCc1cc(C(C)(C)C)c(O)c(C(C)(C)C)c1` here?
Answer: Its Potency is “inactive”.

Question: Which Potency does the source give for `O=C(Nc1ccccc1SSc1ccccc1NC(=O)c1ccccc1)c1ccccc1` here?
Answer: Its Potency is “inactive”.

Question: For `Cc1cccc([N+](=O)[O-])c1C(=O)O`, which Potency is on record?
Answer: Its Potency is “inactive”.

Question: For `CC(C)(C)NC(=O)[C@@H]1CN(Cc2cccnc2)CCN1C[C@@H](O)C[C@@H](Cc1ccccc1)C(=O)N[C@H]1c2ccccc2C[C@H]1O`, which Potency is on record?
Answer: Its Potency is “inactive”.

Question: Which Potency does the source give for `CC1COc2c(N3CCN(C)CC3)c(F)cc3c(=O)c(C(=O)O)cn1c23` (stereo not given) here?
Answer: The Potency was “inactive”.

Question: With `CC(C)(C)NCC(O)COc1ccccc1OCC1CCCO1` (stereo not given) as the molecule, how does the Potency read?
Answer: Its Potency is “inactive”.

Question: With `CCN1CCCC1CNC(=O)c1cc(S(=O)(=O)CC)c(N)cc1OC` (stereo not given) as the molecule, how does the Potency read?
Answer: Its Potency is “inactive”.

Question: With `CC1=CC(=O)c2ccccc2C1=O` as the molecule, how does the Potency read?
Answer: Its Potency is 49 µM (active) and 26.8 µM (active).

Question: For `Oc1c(Cl)cc(Cl)c(Cl)c1Cc1c(O)c(Cl)cc(Cl)c1Cl`, which Potency is on record?
Answer: Its Potency is “inactive and 43.6 µM (active)”.

Question: Which Potency does the source give for `O=C(Oc1ccccc1)c1ccccc1O` here?
Answer: Its Potency is “inactive”.

Question: For `Cc1ccnc2c1NC(=O)c1cccnc1N2C1CC1`, which Potency is on record?
Answer: The Potency was “inactive”.

Question: For `Cc1ccc(-c2cc(C(F)(F)F)nn2-c2ccc(S(N)(=O)=O)cc2)cc1`, which Potency is on record?
Answer: Its Potency is 48.8 µM (active) and 43.6 µM (active).

Question: Which Potency does the source give for `CN1C(=O)c2ccc([N+](=O)[O-])cc2C1=O` here?
Answer: The Potency was “inactive”.

Question: With `CC(C)(c1ccccc1)c1ccc(Nc2ccc(C(C)(C)c3ccccc3)cc2)cc1` as the molecule, how does the Potency read?
Answer: The Potency was “inactive”.

Question: With `O=S(=O)(O)c1ccc2nc(-c3ccccc3)[nH]c2c1` as the molecule, how does the Potency read?
Answer: The Potency was “inactive”.

Question: For `Cc1c(O)cccc1C(=O)N[C@@H](CSc1ccccc1)[C@H](O)CN1C[C@H]2CCCC[C@H]2C[C@H]1C(=O)NC(C)(C)C`, which Potency is on record?
Answer: Its Potency is “inactive”.

Question: With `O=C1NCC2(CCN(CCc3ccccc3)CC2)O1` as the molecule, how does the Potency read?
Answer: Its Potency is “inactive”.

Question: With `CCOc1ccc2c(c1)C(C)=CC(C)(C)N2` as the molecule, how does the Potency read?
Answer: Its Potency is “inactive”.

Question: With `O=C(Cl)c1cccc(C(=O)Cl)c1` as the molecule, how does the Potency read?
Answer: The Potency was “inactive”.

Question: For `NC(N)=Nc1nc(CSCC/C(N)=N/S(N)(=O)=O)cs1`, which Potency is on record?
Answer: The Potency was 4.36 µM (active) and inactive.

Question: Which Potency does the source give for `[Cl][In]([Cl])[Cl]` here?
Answer: Its Potency is “inactive”.

Question: Which Potency does the source give for `CCC(C)(C)C(=O)O[C@H]1C[C@@H](C)C=C2C=C[C@H](C)[C@H](CC[C@@H]3C[C@@H](O)CC(=O)O3)[C@H]21` here?
Answer: Its Potency is “inactive and 21.3 µM (active)”.

Question: Which Potency does the source give for `COC(=O)[C@H]1[C@H]2C[C@@H]3c4[nH]c5cc(OC)ccc5c4CCN3C[C@H]2C[C@@H](OC(=O)c2cc(OC)c(OC)c(OC)c2)[C@@H]1OC` here?
Answer: Its Potency is “inactive”.

Question: Which Potency does the source give for `CC(C)C(=O)c1c(C(C)C)nn2ccccc12` here?
Answer: Its Potency is “inactive”.

Question: For `CC(=O)O[C@]1(C(C)=O)CC[C@H]2[C@@H]3C[C@H](C)C4=CC(=O)CC[C@]4(C)[C@H]3CC[C@@]21C`, which Potency is on record?
Answer: The Potency was “inactive”.

Question: For `COc1nc(C)nc(Cl)c1NC1=NCCN1`, which Potency is on record?
Answer: The Potency was “inactive”.

Question: With `CCCCCCCCCCCC[N+](C)(C)C` as the molecule, how does the Potency read?
Answer: The Potency was 43.6 µM (active).

Question: For `COC(=O)/C=C/c1ccccc1`, which Potency is on record?
Answer: Its Potency is “inactive”.

Question: With `CC(=O)CC(=O)Nc1ccc2[nH]c(=O)[nH]c2c1` as the molecule, how does the Potency read?
Answer: Its Potency is “inactive”.

Question: Which Potency does the source give for `COC(=O)c1cccc(C(=O)OC)c1` here?
Answer: Its Potency is “inactive and 38.9 µM (active)”.

Question: Which Potency does the source give for `Oc1c(Cl)cc(Cl)cc1Sc1cc(Cl)cc(Cl)c1O` here?
Answer: The Potency was 44.4 µM (active) and 43.6 µM (active) and inactive.

Question: With `O=C1Nc2ccccc2C1(c1ccc(O)cc1)c1ccc(O)cc1` as the molecule, how does the Potency read?
Answer: The Potency was “inactive”.

Question: For `c1ccc2cc3c(ccc4ccccc43)cc2c1`, which Potency is on record?
Answer: Its Potency is “inactive”.
